In PubChem BioAssay (Tox21) one finds outcome, Potency and max activation data, which are given here for 9 molecules.

Values without a mark were called inactive. Inconclusive results are not listed. Active and inactive are the calls of the source. Unless noted, calls come from the whole dose curve; as a rule, active = well fitted curve in the direction sought with a large enough effect in the repeat runs; inconclusive = weak or mixed curves; inactive = no such curve, though single readings can be large; an effect the other way counts as inactive or inconclusive.

A short description of test [1]: qHTS assay to identify small molecule agonists of the TGF-beta/Smad signaling pathway - cell viability counter screen (AID 1346829). Note: top concentration of the series differs between compounds; nearly all actives have a fitted effect of over 45% in size. The method, boiled down: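 Tox21 qHTS format: SBE-bla HEK 293T cells treated with DMSO-dissolved compounds for 5 hr; CellTiter-Glo luminescence after 30 min at room temperature.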
Test [2] is described as follows: qHTS assay to identify small molecule agonists of the TGF-beta/Smad signaling pathway (AID 1346859; active = well fitted activation curve with a large enough effect in the signal ratio in the repeat runs, not every such curve was filed as active; the % refers to the signal ratio; note: series mostly up to about 77 µM). The method, boiled down:
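Beta-lactamase reporter activity downstream of Smad binding elements was measured in stably transfected HEK 293T cells; compounds were incubated for 5 hr, substrate for 2 hr at room temperature.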
A general note: qHTS replaces the single test concentration by a dilution series.

Test [3] deals with Thyrotropin-releasing hormone receptor (Homo sapiens) (UniProt P34981). In words: qHTS assay to identify small molecule agonists of the thyrotropin-releasing hormone receptor (TRHR) signaling pathway (AID 1346891; calls by dose curve;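 note: HEK293 cells expressing TRHR with calcium dye readout; series mostly up to about 58 µM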). The essentials:
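Overnight-plated (18 h, 37 °C, 5% CO2) TRHR-Hek293 cells; 2 h calcium dye at 37 °C; compound in DMSO; 3-min kinetic fluorescence read.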

The nature of test [4]: Caspase-3/7 induction in HepG2 cells by small molecules, qHTS assay (AID 1346978). Note: nearly all actives have a fitted effect of over 15% in size. The essentials: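 Wild-type HepG2 cells, 2,000/well, settled 5 hr at 37 C and 5% CO2, then compound-treated for 17 hr; caspase-3/7 activity read by luminescent Caspase-Glo 3/7 after 30 min at room temperature.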
Test [5] in a line: Caspase-3/7 induction in CHO-K1 cells by small molecules, qHTS cell viability counter screen (AID 1346979). Note: nearly all actives have a fitted effect of over 35% in size. The essentials: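 Multiplexed with Caspase-Glo 3/7 in CHO-K1 cells, this counter screen added CellTiter-Fluor after 16hr of compound exposure and recorded fluorescence 1hr later.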
Test [6] can be described thus: Caspase-3/7 induction in CHO-K1 cells by small molecules, qHTS assay (AID 1346980). Note: nearly all actives have a fitted effect of over 15% in size. The essentials: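 Wild-type CHO-K1 cells exposed to compounds for 17hr at 37 C, 5% CO2. Caspase-3/7 activity then measured by Caspase-Glo 3/7 luminescence after 30min at room temperature.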
A short description of test [7]: Caspase-3/7 induction in HepG2 cells by small molecules, qHTS cell viability counter screen (AID 1346981). Note: series mostly up to about 92 µM; nearly all actives have a fitted effect of over 30% in size. The essentials: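 CellTiter-Fluor fluorescence measured viability in the same wells used for Caspase-Glo 3/7. HepG2 (wild type) at 2,000 cells/well were pre-incubated 5 hr, dosed, and given reagent at 16 hr, with 1 hr further at 37C.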
Test [8] addresses Nuclear receptor subfamily 1 group I member 2 (Homo sapiens) (UniProt O75469). In words: Human pregnane X receptor (PXR) small molecule agonists, qHTS assay (AID 1346982). Note: nearly all actives have a fitted effect of over 35% in size. The method, boiled down:
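Agonist mode: luminescence from ONE-Glo after 24 h compound exposure at 37C in HepG2 cells carrying hPXR-responsive CYP3A4 luciferase, plated in charcoal-stripped serum medium 5 h beforehand.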

Test [9] has as its target Cytochrome P450 2D6 (Homo sapiens) (UniProt P10635). In words: Cytochrome P450 Family 2 Subfamily D Member 6 (CYP2D6) small molecule antagonists: luciferase reporter qHTS assay (AID 1671196). Note: series mostly up to about 120 µM; nearly all actives have a fitted effect of over 50% in size. The method, boiled down:
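CYP2D6 activity was followed as luminescence from its luciferin product after a 1 h NADPH-driven reaction at room temperature. Enzyme-substrate mix and compound were pre-incubated for 10 min, and the signal was read 20 min after adding detection reagent.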

The target of test [10] is Cytochrome P450 2C19 (Homo sapiens) (UniProt P33261). In words: Cytochrome P450 Family 2 Subfamily C Member 19 (CYP2C19) small molecule antagonists: luciferase reporter qHTS assay (AID 1671197). Note: nearly all actives have a fitted effect of over 65% in size. Note: potency is the fitted concentration of half-maximal effect. The essentials:
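Relative luminescence units recorded 20 min after the detection reagent stopped a 1 h, 37C CYP2C19 reaction on proluciferin substrate, which was started by NADPH regeneration following 10 min room-temperature compound preincubation; ketoconazole positive control.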

The target in test [11] is Voltage-gated inwardly rectifying potassium channel KCNH2 (Homo sapiens) (UniProt Q12809). In words: Human Ether-a-go-go-Related Gene (hERG) channel small molecule antagonists: fluorescence cell-based qHTS assay (AID 1671200).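 Note: hERG-expressing U2OS cells given a thallium stimulus after FluxOR II dye loading; series mostly up to about 77 µM; nearly all actives have a fitted effect of over 50% in size.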 The method, boiled down: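 Cell line hERG-U2OS; dye FluxOR II, 1 h RT dark; Tl+ stimulus; ex 480/em 540 nm, read each second for 2 min.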
A general note: The hERG channel carries a current that helps repolarise heart muscle cells.

In test [12] the target is Cytochrome P450 3A4 (Homo sapiens) (UniProt P08684). In words: Cytochrome P450 Family 3 Subfamily A Member 4 (CYP3A4) small molecule antagonists: luciferase reporter qHTS assay (AID 1671201). Note: nearly all actives have a fitted effect of over 50% in size. Note: potency is the fitted concentration of half-maximal effect. The method, boiled down: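 Room-temperature assay throughout: 10 min compound–enzyme/substrate preincubation, 1 h reaction after NADPH regeneration solution, 20 min detection. Luciferin formed from proluciferin substrate is quantified by luminescence.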
(In general: A reporter such as luciferase makes a cellular process visible.)

Test [13] in a line: Human pregnane X receptor (PXR) small molecule agonists, qHTS cell viability counter screen (AID 1346977). Note: nearly all actives have a fitted effect of over 50% in size. The method, boiled down:
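After a 5hr pre-incubation, PXR-Luc HepG2 cells received compounds plus positive control in DMSO and were kept 24hr at 37C. Cell viability was quantified by fluorescence from CellTiter-Fluor added for the final hour.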

The target of test [14] is Cytochrome P450 2C9 (Homo sapiens) (UniProt P11712). In words: Cytochrome P450 Family 2 Subfamily C Member 9 (CYP2C9) small molecule antagonists: luciferase reporter qHTS assay (AID 1671198). Note: nearly all actives have a fitted effect of over 50% in size. Note: potency is the fitted concentration of half-maximal effect. The method, boiled down:
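P450-Glo proluciferin substrate with CYP2C9 enzyme; 10 min RT preincubation, then NADPH regeneration 1 h at 37C; luciferin detection reagent 20 min RT, luminescence in relative luminescence units.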

Test [15] deals with Cytochrome P450 1A2 (Homo sapiens) (UniProt P05177). In words: Cytochrome P450 Family 1 Subfamily A Member 2 (CYP1A2) small molecule antagonists: luciferase reporter qHTS assay (AID 1671199). Note: nearly all actives have a fitted effect of over 50% in size. Note: potency is the fitted concentration of half-maximal effect. The essentials:
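Luminescence from luciferin formed by CYP1A2 from a proluciferin substrate, read 20 min after detection reagent. Compound was pre-incubated 10 min with enzyme-substrate, and reaction started with NADPH regeneration solution for 1 h at room temperature; furafylline control.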

Test [16] deals with Nuclear receptor subfamily 1 group I member 2 (Rattus norvegicus) (UniProt Q9R1A7). In words: Rat pregnane X receptor (rPXR) activation by small molecules, qHTS assay (AID 1346983). Note: nearly all actives have a fitted effect of over 20% in size. As to conditions: rPXR luciferase reporter cells, One-Glo luminescence, 24 h; active compounds read high. The essentials: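 Cell-based rPXR activation assay: rPXR cells, 2,000 per well, rested 5hr at 37 C, then exposed to compounds in DMSO for 24 hr at 37 C. Luciferase activity read by One-Glo luminescence after 30 min at room temperature.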

The target in test [17] is Nuclear receptor subfamily 1 group I member 2 (Homo sapiens) (UniProt O75469). In words: CYP3A4 induction through human pregnane X receptor (PXR) by small molecules, qHTS assay (AID 1346984). Note: nearly all actives have a fitted effect of over 40% in size. The method, boiled down:
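Read-out is luminescence after One-Glo addition, following a 3 hr, 37C incubation with Luciferin-IPA CYP3A4 substrate (3uM final). Before that, compounds were on DPX-2 cells (HepG2 co-transfected with PXR element plus CYP3A4-promoter luciferase) for 24 hr at 37C.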

Test [18] shares this target. In words: Human pregnane X receptor (PXR) activation by small molecules, qHTS assay (AID 1346985). Note: nearly all actives have a fitted effect of over 40% in size. The essentials:
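DPX-2 cells (HepG2 co-transfected with a PXR response element and a CYP3A4-promoter luciferase construct) were seeded at 2,000 per well, rested 5 hr at 37C, then exposed to DMSO-dissolved compounds for 24 hr. Activation was read as luciferase luminescence.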
% is set by controls: 0 for no effect and ±100 for the full control effect.

Cytochrome P450 2C19 (Homo sapiens), sequence (P33261 whole entry, looked up): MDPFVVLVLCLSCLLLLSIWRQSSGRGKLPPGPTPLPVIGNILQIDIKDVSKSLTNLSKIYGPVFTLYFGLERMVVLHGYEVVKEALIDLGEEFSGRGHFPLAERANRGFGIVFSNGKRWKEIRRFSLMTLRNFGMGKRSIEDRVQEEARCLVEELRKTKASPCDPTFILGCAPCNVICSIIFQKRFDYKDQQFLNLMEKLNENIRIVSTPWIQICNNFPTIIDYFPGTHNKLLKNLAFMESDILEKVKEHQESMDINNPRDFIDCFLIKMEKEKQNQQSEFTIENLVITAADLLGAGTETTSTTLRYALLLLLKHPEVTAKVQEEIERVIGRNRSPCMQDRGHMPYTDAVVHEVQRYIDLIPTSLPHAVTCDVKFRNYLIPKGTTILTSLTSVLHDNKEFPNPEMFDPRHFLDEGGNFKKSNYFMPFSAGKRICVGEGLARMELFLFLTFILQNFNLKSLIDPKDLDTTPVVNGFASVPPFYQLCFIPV
Cytochrome P450 2D6 (Homo sapiens), sequence (P10635 whole entry, looked up): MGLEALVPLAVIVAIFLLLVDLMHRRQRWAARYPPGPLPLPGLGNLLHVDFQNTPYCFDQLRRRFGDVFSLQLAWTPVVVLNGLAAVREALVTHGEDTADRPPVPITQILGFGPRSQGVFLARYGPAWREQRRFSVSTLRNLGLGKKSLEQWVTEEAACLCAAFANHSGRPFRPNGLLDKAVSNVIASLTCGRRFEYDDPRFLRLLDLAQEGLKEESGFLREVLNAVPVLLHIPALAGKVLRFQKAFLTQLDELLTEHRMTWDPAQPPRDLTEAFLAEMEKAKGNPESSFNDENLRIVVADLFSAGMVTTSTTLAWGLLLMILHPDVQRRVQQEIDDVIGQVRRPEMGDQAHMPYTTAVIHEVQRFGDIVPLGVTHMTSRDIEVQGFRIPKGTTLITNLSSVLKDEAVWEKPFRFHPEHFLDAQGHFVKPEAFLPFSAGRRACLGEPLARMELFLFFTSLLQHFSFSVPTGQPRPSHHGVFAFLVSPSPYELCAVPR
Thyrotropin-releasing hormone receptor (Homo sapiens), sequence (P34981 whole entry, looked up): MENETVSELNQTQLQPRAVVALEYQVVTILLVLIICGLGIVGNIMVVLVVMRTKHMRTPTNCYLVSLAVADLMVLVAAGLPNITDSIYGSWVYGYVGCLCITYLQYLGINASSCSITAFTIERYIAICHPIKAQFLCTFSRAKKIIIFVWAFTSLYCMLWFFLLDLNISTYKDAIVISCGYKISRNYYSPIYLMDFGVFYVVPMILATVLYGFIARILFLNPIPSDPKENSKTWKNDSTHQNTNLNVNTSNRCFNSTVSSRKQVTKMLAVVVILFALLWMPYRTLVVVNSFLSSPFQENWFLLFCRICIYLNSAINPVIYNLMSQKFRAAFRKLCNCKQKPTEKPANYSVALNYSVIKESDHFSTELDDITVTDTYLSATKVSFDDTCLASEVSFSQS
Cytochrome P450 1A2 (Homo sapiens), sequence (P05177 whole entry, looked up): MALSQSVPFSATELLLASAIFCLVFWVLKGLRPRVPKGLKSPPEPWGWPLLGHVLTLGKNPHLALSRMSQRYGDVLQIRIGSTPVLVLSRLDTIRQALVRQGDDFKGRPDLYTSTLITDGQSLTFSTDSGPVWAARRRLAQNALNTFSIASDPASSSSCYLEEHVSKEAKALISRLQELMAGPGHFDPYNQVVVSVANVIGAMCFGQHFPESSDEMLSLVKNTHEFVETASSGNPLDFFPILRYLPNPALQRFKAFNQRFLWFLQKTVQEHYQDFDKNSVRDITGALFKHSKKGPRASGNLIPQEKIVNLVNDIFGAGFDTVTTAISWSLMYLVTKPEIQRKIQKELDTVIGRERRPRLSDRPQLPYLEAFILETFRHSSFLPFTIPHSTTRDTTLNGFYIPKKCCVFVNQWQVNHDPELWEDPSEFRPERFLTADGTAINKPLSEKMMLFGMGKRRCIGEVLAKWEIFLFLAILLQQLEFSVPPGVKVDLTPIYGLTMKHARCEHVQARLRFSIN
Cytochrome P450 2C9 (Homo sapiens), sequence (P11712 whole entry, looked up): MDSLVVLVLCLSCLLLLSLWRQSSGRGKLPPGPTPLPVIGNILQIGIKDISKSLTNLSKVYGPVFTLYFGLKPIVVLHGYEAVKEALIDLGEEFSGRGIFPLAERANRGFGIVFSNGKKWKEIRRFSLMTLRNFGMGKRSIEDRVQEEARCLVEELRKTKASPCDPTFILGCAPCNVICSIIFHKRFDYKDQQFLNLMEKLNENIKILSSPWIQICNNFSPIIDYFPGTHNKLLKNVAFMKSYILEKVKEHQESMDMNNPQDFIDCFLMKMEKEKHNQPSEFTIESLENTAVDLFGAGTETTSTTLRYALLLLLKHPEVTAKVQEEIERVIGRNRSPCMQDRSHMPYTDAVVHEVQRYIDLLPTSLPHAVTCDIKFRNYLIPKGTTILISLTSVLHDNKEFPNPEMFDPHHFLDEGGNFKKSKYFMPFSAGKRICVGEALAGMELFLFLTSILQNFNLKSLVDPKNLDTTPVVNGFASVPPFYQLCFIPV
Voltage-gated inwardly rectifying potassium channel KCNH2 (Homo sapiens), sequence (Q12809 whole entry, looked up): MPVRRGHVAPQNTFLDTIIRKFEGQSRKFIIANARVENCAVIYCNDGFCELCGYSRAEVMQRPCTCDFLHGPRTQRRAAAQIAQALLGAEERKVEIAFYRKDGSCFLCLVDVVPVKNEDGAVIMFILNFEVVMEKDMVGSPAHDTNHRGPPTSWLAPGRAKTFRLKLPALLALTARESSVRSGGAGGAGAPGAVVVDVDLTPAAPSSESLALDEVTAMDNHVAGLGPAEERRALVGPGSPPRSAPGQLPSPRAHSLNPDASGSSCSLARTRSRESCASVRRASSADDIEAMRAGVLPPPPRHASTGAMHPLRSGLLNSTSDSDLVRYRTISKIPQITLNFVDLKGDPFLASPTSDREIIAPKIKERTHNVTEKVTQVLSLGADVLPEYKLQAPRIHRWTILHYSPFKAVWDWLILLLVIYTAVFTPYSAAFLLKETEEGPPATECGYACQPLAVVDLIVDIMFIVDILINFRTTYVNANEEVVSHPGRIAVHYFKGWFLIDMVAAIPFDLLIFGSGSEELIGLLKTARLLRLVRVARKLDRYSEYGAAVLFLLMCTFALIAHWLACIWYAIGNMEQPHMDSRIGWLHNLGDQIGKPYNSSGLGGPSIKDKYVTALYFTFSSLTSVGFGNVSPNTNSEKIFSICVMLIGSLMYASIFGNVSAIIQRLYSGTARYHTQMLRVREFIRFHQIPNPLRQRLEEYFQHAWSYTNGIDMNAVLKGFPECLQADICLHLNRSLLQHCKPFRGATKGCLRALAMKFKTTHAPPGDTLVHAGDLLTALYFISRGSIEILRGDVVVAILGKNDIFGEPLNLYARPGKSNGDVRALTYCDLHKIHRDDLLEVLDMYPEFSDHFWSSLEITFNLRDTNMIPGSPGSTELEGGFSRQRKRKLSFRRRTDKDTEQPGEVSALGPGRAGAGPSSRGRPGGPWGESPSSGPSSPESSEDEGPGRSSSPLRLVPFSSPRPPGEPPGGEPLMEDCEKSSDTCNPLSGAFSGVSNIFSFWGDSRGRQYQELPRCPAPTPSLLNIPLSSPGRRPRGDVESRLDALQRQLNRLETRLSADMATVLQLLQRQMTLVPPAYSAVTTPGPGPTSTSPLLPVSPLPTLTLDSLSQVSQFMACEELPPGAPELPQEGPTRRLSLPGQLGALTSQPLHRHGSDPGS
Cytochrome P450 3A4 (Homo sapiens), sequence (P08684 whole entry, looked up): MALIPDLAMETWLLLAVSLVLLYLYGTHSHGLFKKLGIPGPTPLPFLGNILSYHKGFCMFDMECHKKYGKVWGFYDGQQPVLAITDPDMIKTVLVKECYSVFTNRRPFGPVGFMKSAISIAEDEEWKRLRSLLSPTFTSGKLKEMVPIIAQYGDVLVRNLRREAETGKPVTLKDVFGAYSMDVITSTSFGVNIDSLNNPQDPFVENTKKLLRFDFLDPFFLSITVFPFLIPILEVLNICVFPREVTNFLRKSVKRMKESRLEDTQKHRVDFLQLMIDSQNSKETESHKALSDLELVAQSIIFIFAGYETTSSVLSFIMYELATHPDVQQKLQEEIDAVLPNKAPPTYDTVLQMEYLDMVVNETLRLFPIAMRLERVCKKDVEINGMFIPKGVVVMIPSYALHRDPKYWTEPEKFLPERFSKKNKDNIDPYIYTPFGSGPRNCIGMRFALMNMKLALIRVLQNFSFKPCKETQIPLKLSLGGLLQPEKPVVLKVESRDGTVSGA
Nuclear receptor subfamily 1 group I member 2 (Homo sapiens), sequence (O75469 whole entry, looked up): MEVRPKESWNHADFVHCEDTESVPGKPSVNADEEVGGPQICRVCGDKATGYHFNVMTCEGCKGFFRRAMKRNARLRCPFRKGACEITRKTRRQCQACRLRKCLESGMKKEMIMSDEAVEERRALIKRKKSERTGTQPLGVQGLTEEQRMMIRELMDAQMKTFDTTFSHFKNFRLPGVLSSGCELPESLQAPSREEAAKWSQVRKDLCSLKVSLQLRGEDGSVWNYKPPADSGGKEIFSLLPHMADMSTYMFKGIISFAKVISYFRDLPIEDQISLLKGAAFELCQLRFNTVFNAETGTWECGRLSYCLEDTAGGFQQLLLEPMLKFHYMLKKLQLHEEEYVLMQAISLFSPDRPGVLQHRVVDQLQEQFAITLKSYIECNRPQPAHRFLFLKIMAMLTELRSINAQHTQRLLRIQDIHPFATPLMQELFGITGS
Nuclear receptor subfamily 1 group I member 2 (Rattus norvegicus), sequence (Q9R1A7 whole entry, looked up): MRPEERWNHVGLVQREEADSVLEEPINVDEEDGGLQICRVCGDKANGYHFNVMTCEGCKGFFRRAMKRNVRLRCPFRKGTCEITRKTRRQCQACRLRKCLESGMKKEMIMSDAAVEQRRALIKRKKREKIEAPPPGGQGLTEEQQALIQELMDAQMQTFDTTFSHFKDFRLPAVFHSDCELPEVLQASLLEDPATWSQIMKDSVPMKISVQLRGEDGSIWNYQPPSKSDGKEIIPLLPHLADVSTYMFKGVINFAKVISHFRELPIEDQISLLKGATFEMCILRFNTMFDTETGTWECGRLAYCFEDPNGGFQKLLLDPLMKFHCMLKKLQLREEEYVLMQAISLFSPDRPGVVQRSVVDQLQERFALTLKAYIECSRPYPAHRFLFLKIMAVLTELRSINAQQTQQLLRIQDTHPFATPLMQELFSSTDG

Consider `c1ccc(-c2nn[nH]n2)cc1`, for which the molecule was classed as inactive in test [1], in [2], in test [3], in test [4], in test [6] and in test [7]. The Potency result in [5], in [8], in test [9], in [10], in test [11] and in test [12] was “inactive” throughout.
Regarding `CCCCCC/C=C/C(=O)OC`, the call in test [1], in test [2], in [13], in [4], in test [6] and in [7] was inactive. Further, the Potency result in [5], in [8], in [9], in [10], in test [14] and in test [15] was “inactive” in each case. Further, the Potency result in test [11] and in [12] was “inactive” throughout.
On to `C=CCCCCCCCCC(=O)OCCCC`, for which the molecule was called inactive in [1], in test [2], in test [3], in test [13], in [4] and in [6]. The Potency entry in [5], in [8], in test [9], in [11] and in [12] was “inactive” each time. In addition, in [10], the Potency is 56.4 µM (active).
Turning to `OC[C@@H](O)C(O)[C@@H](O)CO` (some centres undefined), the molecule was classed as inactive in test [1], in test [2], in test [3], in test [13], in test [4] and in [7]. Further, the Potency entry in test [5], in [8], in test [9], in test [15], in test [11] and in test [12] was “inactive” in each case. In test [10], the Potency is 40.4 µM (active).
For `CCC(C)C(=O)OCCc1ccccc1` (centres undefined), the outcome in test [1], in [2], in test [3], in [13], in [4] and in [7] was inactive. For the same molecule, the Potency entry in [5], in [8], in [10], in test [14], in test [15] and in [11] was “inactive” each time. In addition, the Potency entry in [12] is “inactive”.
As for `CCOc1cccc(N)c1`, the molecule was called inactive in [1], in [2], in test [3], in test [13], in [4] and in test [7]. Moreover, the Potency result in test [5], in test [8] and in [11] was “inactive” throughout. Besides, the Potency is 6.3 µM (active) in [10], 7.93 µM (active) in [14], 35.4 µM (active) in [15] and 2.23 µM (active) in test [12].
For the molecule `CO/N=C(/C(=O)N[C@@H]1C(=O)N2C(C(=O)[O-])=C(C[n+]3ccn4ncccc43)CS[C@H]12)c1nsc(N)n1`, the molecule was classed as inactive in test [1], in test [2], in [13], in test [4], in test [6] and in [7]. Further, the Potency entry in test [5], in test [8], in test [9], in test [14] and in test [12] was “inactive” each time. Moreover, the Potency in test [15] was 27.5 µM (active).
Take `CCC(=O)Oc1ccc2c(c1)CC[C@@H]1[C@@H]2CC[C@@]2(C)[C@H]1C[C@@H](OC(=O)CC)[C@@H]2OC(=O)CC`: the molecule was called inactive in test [1], in test [2], in [3], in test [4], in test [6] and in test [7]. For the same molecule, the Potency result in [5], in test [8], in [9], in test [15], in test [11] and in test [12] was “inactive” each time. In addition, the Potency is 27.5 µM (active) in test [10] and 24.5 µM (active) in [14].
For the molecule `O=C(CN1CCNCC1)NC1CCCCC1`, the call in test [1], in test [2], in [13], in test [4], in [6] and in [7] was inactive. In addition, the Potency entry in [5], in test [8], in test [17], in [18], in test [10] and in test [14] was “inactive” throughout. The Potency entry in test [15], in [11] and in test [12] was “inactive” in each case. In [16], the max activation is -3.24%.
